# Measured values published in article PMC11062922 (Nature Chemical Biology, 2023).
# Like-named read-outs stand apart in the source and are kept apart here.
# Key:
# Design in all cases: species or system human, MV4-11 + K-562 + COLO205 + SK-N-BE2 + OVCAR-8
# ATR = conditions: read-out: apparent Kd, n = 1
# NLK = conditions: read-out: apparent Kd, n = 1
# PIK3CA = conditions: read-out: apparent Kd, n = 1
# MAP4K1 = conditions: read-out: apparent Kd, n = 1
# CDC7 = conditions: read-out: apparent Kd, n = 1
# CDK5 = conditions: read-out: apparent Kd, n = 1
# NQO2 = conditions: read-out: apparent Kd, compound concentrations: 100 nM and 1000 nM (sheet 'Samples'), n = 1
# CDK6 = conditions: read-out: apparent Kd, n = 1
# STK26 = conditions: read-out: apparent Kd, compound concentrations: 100 nM and 1000 nM (sheet 'Samples'), n = 1
# JAK1 = conditions: read-out: apparent Kd, n = 1
# PRKCB = conditions: read-out: apparent Kd, n = 1
# MAP2K1 = conditions: read-out: apparent Kd; compound concentrations:100 nM and 1000 nM (sheet 'Samples'); n = 1
# IRAK4 = conditions: read-out: apparent Kd; compound concentrations:100 nM and 1000 nM (sheet 'Samples'); n = 1
# DJA1 = tested on: T1, DJA1; conditions: read-out: apparent Kd, compound concentrations: 100 nM and 1000 nM (sheet 'Samples'), n = 1
# T1 construct: gene DNAJA1
# [1] = compound concentrations:100 nM and 1000 nM (sheet 'Samples')
structure (smiles),measurement,setting,value
CNc1cc(-c2ccc3c(N)n[nH]c3c2)nc(N)n1 [GSK2224810A],potency estimated from few doses,ATR; [1],814 nM
same,potency estimated from few doses,NLK; [1],1610 nM
same,potency estimated from few doses,PIK3CA; [1],245 nM
O=C(O)C(F)(F)F.O=c1[nH]ccc2nc(N[C@@H]3CCNC3)nc(Nc3cc(Cl)cc(Cl)c3)c12 [GSK2188764A],potency estimated from few doses,MAP4K1; [1],1030 nM
Cl.Nc1nc(-c2ccc3c(c2)C(=Cc2cc(Br)c(O)c(Br)c2)C(=O)N3)cs1 [GW407323A],potency estimated from few doses,"CDC7; compound concentrations: 100 nM and 1000 nM (sheet 'Samples'), CATDS: 3.34335879912959E-2",903 nM
same,potency estimated from few doses,"CDK5; compound concentrations: 100 nM and 1000 nM (sheet 'Samples'), CATDS: 3.2075067944878903E-2",1060 nM
same,potency estimated from few doses,NQO2; CATDS: 3.5438928095243502E-2,734 nM
NS(=O)(=O)c1ccc(N/C=C2\C(=O)Nc3ccc4ncsc4c32)cc1 [GW297361X],potency estimated from few doses,"CDC7; compound concentrations: 100 nM and 1000 nM (sheet 'Samples'), CATDS: 3.3579769325783403E-2",1330 nM
same,potency estimated from few doses,"CDK5; compound concentrations: 100 nM and 1000 nM (sheet 'Samples'), CATDS: 4.1634678032953398E-2",772 nM
same,potency estimated from few doses,"CDK6; compound concentrations: 100 nM and 1000 nM (sheet 'Samples'), CATDS: 3.48419374837717E-2",1200 nM
same,potency estimated from few doses,STK26; CATDS: 3.6702057868443203E-2,1050 nM
COc1cc[nH]c1/C=C1\C(=O)Nc2ccc([N+](=O)[O-])c(N3CC[C@@H](O)C3)c21 [RO0504985-000],potency estimated from few doses,"CDK5; compound concentrations: 100 nM and 1000 nM (sheet 'Samples'), CATDS: 3.2036617578660199E-2",1470 nM
same,potency estimated from few doses,"JAK1; compound concentrations: 100 nM and 1000 nM (sheet 'Samples'), CATDS: 3.4351644402230902E-2",1130 nM
Cc1occc1-c1nc(N)c(OC[C@@H](N)Cc2c[nH]c3ccccc23)cc1-c1cc2c(C)n[nH]c2cn1 [GSK1660450B],potency estimated from few doses,PRKCB; [1],126 nM
COc1cc[nH]c1/C=C1\C(=O)Nc2ccc(F)c(C#C[C@@H](O)[C@@H](N)[C@@H](C)O)c21 [RO0283120-000],potency estimated from few doses,CDK5; [1],1070 nM
same,potency estimated from few doses,CDK6; [1],1140 nM
same,potency estimated from few doses,JAK1; [1],468 nM
same,potency estimated from few doses,MAP4K1; [1],1060 nM
NS(=O)(=O)c1ccc(NC=C2C(=O)Nc3ccc4ncsc4c32)cc1 [GW589933X],potency estimated from few doses,"CDC7; compound concentrations: 100 nM and 1000 nM (sheet 'Samples'), CATDS: 1.6133442669584601E-2",2200 nM
same,potency estimated from few doses,"CDK5; compound concentrations: 100 nM and 1000 nM (sheet 'Samples'), CATDS: 3.21718775388454E-2",288 nM
same,potency estimated from few doses,"CDK6; compound concentrations: 100 nM and 1000 nM (sheet 'Samples'), CATDS: 2.1682770776227499E-2",765 nM
same,potency estimated from few doses,"MAP4K1; compound concentrations: 100 nM and 1000 nM (sheet 'Samples'), CATDS: 1.8829734427402701E-2",1190 nM
same,potency estimated from few doses,STK26; CATDS: 5.6823828903644298E-2,94.3 nM
O=C1N=C(NCc2ccccc2Br)S/C1=C\c1ccc2ncccc2c1 [RO4506918-000],potency estimated from few doses,NQO2; CATDS: 7.7702899171443504E-2,1480 nM
Nc1nc(-c2ccc3c(N)n[nH]c3c2)cc(N2CCCC(NC(=O)c3ccccc3)C2)n1 (stereo not drawn) [GSK2286775B],potency estimated from few doses,CDK6; [1],1510 nM
same,potency estimated from few doses,MAP2K1,1830 nM
NS(=O)(=O)c1ccc(N/N=C2\C(=O)Nc3ccc4ncccc4c32)cc1 [GW305178X],potency estimated from few doses,"CDK5; compound concentrations: 100 nM and 1000 nM (sheet 'Samples'), CATDS: 5.4245718700327898E-2",776 nM
same,potency estimated from few doses,STK26; CATDS: 3.9228488204277198E-2,2190 nM
CN[C@H](C#Cc1c(F)ccc2c1/C(=C/c1[nH]ccc1OC)C(=O)N2)CO.Cl [RO0283049-001],potency estimated from few doses,"CDK6; compound concentrations: 100 nM and 1000 nM (sheet 'Samples'), CATDS: 1.9484263699736298E-2",2150 nM
same,potency estimated from few doses,"JAK1; compound concentrations: 100 nM and 1000 nM (sheet 'Samples'), CATDS: 9.7447783313560105E-2",49.7 nM
same,potency estimated from few doses,"MAP4K1; compound concentrations: 100 nM and 1000 nM (sheet 'Samples'), CATDS: 2.1208459408743999E-2",1460 nM
Cn1cc(C2=C(c3c(S(C)=O)n(C)c4ccccc34)C(=O)NC2=O)c2ccccc21 (stereo not drawn) [RO0317379-000],potency estimated from few doses,NQO2; CATDS: 0.10247036288978301,1820 nM
O=C(Nc1n[nH]c2nc(-c3ccccc3O)ccc12)C1CC1 [SB-711880],potency estimated from few doses,IRAK4,958 nM
COc1ccc(Nc2nccc(NCCNC(=O)Nc3cc(C)ccc3C)n2)cc1 [GSK1379899A],potency estimated from few doses,DJA1; CATDS: 4.7532524958751397E-2,1320 nM
same,potency estimated from few doses,"PIK3CA; compound concentrations: 100 nM and 1000 nM (sheet 'Samples'), CATDS: 0.114925337657843",250 nM
CN(C)c1ccc2c(c1)/C(=C/Nc1ccc(S(N)(=O)=O)cc1)C(=O)N2 [GW416469X],potency estimated from few doses,DJA1; CATDS: 7.6568205350202298E-2,1420 nM
same,potency estimated from few doses,"PIK3CA; compound concentrations: 100 nM and 1000 nM (sheet 'Samples'), CATDS: 0.16808925824439999",245 nM
same,potency estimated from few doses,STK26; CATDS: 7.4408225949633894E-2,1550 nM
COc1cc[nH]c1/C=C1\C(=O)Nc2ccc(F)c(I)c21 [RO0281567-000],potency estimated from few doses,NQO2; CATDS: 0.103820399985183,1830 nM
CCn1c(-c2nonc2N)nc2cncc(C(=O)N3CC[C@H](N)C3)c21.Cl [SB-772077-B],potency estimated from few doses,PRKCB; [1],752 nM
Nc1nccc(-c2ccc3c(N)n[nH]c3c2)n1 [GSK1034945A],potency estimated from few doses,CDC7; [1],1420 nM
same,potency estimated from few doses,CDK6; [1],2150 nM
CCn1c(-c2nonc2N)nc2cncc(Br)c21 [SB-738004],potency estimated from few doses,CDC7; [1],655 nM
same,potency estimated from few doses,PRKCB; [1],1350 nM
CNCC1CCn2c(c(C3=C(c4cn(C)c5ccccc45)C(=O)NC3=O)c3ccccc32)C1 (stereo not drawn) [RO0318676-000],potency estimated from few doses,"PRKCB; compound concentrations: 100 nM and 1000 nM (sheet 'Samples'), CATDS: 0.17130797334845299",28.9 nM
NS(=O)(=O)c1cccc(-c2ccc3c(NC(=O)C4CC4)n[nH]c3c2)c1 [SB-741905],potency estimated from few doses,DJA1; CATDS: 0.110749292558391,1780 nM
same,potency estimated from few doses,"NLK; compound concentrations: 100 nM and 1000 nM (sheet 'Samples'), CATDS: 0.11088369265314001",1780 nM
same,potency estimated from few doses,"PIK3CA; compound concentrations: 100 nM and 1000 nM (sheet 'Samples'), CATDS: 0.24789463028651901",301 nM
Cn1cc(C=C2C(=O)Nc3cccnc32)c2ccccc21 [GW441756X],potency estimated from few doses,"JAK1; compound concentrations: 100 nM and 1000 nM (sheet 'Samples'), CATDS: 0.22655128290916701",1250 nM
CCC(CC)(CC)n1cnc2c(N)ncnc21 [SKF-97620],potency estimated from few doses,"ATR; compound concentrations: 100 nM and 1000 nM (sheet 'Samples'), CATDS: 4.3166992032332097E-2",432 nM
same,potency estimated from few doses,"PIK3CA; compound concentrations: 100 nM and 1000 nM (sheet 'Samples'), CATDS: 0.13947400940733601",53.9 nM
